# Measurements from ChEMBL document CHEMBL2218924, “A broad activity screen in support of a chemogenomic map for kinase signalling research and drug discovery” (Biochem J, 2013).
# What was measured:
# [1] = target: T1, Ephrin type-A receptor 3 (Homo sapiens) (UniProt P29320); conditions: at 10 µM
# T1 sequence (whole entry): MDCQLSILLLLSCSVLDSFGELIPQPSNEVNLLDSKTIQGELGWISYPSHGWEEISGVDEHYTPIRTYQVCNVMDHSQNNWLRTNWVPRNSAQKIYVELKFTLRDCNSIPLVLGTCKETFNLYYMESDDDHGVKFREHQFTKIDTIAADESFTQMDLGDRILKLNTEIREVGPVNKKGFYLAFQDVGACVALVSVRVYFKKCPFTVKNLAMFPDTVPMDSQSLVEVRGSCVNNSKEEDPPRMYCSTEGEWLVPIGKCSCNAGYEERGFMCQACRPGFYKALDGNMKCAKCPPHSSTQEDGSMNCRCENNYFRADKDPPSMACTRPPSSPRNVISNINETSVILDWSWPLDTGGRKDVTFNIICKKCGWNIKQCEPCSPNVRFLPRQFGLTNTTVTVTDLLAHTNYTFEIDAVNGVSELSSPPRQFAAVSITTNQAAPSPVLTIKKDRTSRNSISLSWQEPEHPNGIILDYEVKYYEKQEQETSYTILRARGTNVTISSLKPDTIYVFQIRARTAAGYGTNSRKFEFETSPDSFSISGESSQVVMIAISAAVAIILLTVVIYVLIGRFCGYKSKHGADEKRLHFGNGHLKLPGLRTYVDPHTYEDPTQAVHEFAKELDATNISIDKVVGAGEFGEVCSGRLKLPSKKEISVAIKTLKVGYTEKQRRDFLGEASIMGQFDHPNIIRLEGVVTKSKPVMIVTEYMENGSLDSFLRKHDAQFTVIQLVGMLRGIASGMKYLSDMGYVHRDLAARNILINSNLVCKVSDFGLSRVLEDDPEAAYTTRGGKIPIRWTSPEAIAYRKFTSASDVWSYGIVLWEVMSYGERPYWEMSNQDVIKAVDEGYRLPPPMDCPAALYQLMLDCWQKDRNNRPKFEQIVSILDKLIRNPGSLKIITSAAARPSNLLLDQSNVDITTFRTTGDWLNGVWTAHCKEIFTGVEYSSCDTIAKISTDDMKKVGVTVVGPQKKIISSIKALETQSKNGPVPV
# [2] = target: Ephrin type-A receptor 5 (Homo sapiens) (UniProt P54756); conditions: at 1 µM
# Chain of Ephrin type-A receptor 5 (Homo sapiens) (P54756 whole entry): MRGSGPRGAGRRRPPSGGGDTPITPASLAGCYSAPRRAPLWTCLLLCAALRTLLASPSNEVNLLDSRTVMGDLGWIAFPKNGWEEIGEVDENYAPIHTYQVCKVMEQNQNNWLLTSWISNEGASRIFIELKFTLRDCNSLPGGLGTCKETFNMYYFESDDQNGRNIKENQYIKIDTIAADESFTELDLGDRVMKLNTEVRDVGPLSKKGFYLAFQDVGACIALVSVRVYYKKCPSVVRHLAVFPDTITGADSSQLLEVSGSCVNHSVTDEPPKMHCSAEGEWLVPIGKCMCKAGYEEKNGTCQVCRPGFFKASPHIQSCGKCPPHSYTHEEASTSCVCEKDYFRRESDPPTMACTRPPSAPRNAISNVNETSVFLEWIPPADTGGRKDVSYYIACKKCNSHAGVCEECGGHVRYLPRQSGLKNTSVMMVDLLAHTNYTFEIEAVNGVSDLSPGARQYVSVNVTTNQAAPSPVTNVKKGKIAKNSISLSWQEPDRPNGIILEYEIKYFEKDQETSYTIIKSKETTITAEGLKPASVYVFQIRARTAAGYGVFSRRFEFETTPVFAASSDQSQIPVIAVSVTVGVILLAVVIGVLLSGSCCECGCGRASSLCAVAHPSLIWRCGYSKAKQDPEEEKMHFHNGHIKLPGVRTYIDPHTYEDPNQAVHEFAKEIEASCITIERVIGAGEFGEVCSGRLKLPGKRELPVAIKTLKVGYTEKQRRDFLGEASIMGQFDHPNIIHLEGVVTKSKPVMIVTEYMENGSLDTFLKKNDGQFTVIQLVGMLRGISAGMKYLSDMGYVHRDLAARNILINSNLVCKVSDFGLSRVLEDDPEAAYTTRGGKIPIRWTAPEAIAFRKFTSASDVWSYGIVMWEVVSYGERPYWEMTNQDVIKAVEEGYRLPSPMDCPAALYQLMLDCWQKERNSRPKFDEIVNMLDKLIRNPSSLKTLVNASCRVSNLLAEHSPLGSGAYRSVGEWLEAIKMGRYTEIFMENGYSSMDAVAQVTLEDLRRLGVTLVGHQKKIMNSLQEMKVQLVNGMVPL
# [3] = target: T2, Ephrin type-A receptor 8 (Homo sapiens) (UniProt P29322); conditions: at 10 µM
# T2 sequence (whole entry): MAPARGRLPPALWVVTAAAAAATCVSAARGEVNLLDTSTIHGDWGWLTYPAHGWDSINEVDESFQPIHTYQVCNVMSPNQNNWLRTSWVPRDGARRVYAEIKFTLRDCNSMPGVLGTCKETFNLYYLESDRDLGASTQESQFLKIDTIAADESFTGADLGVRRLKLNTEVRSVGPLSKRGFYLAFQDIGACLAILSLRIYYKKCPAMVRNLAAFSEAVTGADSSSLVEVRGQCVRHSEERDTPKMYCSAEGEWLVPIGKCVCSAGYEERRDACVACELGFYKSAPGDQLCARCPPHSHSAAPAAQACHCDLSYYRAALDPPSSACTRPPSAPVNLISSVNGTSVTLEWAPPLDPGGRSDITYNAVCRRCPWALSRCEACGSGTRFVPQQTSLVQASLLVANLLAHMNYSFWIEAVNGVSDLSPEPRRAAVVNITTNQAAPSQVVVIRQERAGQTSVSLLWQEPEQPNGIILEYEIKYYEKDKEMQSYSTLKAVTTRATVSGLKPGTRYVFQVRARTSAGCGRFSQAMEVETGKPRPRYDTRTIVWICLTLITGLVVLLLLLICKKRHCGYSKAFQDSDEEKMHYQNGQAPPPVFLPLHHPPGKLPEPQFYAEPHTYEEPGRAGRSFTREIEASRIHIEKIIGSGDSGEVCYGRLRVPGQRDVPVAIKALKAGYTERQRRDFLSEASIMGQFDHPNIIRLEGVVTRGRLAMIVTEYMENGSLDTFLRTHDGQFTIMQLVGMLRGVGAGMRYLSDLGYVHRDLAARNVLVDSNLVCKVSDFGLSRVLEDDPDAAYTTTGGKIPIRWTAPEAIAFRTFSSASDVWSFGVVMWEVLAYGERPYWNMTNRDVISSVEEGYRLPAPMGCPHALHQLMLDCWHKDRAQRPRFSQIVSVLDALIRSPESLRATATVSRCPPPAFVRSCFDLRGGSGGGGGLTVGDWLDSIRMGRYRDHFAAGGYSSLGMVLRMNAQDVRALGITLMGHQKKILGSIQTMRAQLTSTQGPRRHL
# [4] = target: T3, Ephrin type-B receptor 2 (Homo sapiens) (UniProt P29323); conditions: at 1 µM
# T3 sequence (whole entry): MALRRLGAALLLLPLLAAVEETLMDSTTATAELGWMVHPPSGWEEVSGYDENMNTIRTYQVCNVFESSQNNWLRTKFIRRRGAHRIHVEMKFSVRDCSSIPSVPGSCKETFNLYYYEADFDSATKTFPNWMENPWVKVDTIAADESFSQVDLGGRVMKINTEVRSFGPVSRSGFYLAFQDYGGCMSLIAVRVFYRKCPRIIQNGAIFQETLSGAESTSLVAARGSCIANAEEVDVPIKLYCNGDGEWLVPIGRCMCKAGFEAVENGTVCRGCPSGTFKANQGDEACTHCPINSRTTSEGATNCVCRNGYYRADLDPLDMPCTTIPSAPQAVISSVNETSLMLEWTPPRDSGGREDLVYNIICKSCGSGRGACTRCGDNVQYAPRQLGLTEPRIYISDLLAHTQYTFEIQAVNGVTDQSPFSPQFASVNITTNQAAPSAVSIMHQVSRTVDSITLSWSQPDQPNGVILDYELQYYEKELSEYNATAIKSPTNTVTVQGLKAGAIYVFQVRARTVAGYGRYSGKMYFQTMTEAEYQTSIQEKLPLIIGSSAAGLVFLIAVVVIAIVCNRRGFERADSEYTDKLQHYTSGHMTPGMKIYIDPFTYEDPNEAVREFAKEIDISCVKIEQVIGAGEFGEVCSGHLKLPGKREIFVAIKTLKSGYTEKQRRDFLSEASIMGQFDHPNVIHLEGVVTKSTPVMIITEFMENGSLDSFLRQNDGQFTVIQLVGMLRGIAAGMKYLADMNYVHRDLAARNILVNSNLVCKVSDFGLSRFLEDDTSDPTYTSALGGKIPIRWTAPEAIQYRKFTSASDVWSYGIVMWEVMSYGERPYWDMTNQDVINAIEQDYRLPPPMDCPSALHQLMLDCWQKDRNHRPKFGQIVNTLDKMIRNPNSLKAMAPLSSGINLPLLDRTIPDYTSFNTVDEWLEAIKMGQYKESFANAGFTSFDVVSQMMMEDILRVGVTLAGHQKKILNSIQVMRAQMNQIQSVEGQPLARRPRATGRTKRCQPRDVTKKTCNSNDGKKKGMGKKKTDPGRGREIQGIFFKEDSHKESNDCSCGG
# [5] = target: T3, Ephrin type-B receptor 2 (Homo sapiens); conditions: at 10 µM
# [6] = target: T4, Ephrin type-B receptor 3 (Homo sapiens) (UniProt P54753); conditions: at 1 µM
# T4 sequence (whole entry): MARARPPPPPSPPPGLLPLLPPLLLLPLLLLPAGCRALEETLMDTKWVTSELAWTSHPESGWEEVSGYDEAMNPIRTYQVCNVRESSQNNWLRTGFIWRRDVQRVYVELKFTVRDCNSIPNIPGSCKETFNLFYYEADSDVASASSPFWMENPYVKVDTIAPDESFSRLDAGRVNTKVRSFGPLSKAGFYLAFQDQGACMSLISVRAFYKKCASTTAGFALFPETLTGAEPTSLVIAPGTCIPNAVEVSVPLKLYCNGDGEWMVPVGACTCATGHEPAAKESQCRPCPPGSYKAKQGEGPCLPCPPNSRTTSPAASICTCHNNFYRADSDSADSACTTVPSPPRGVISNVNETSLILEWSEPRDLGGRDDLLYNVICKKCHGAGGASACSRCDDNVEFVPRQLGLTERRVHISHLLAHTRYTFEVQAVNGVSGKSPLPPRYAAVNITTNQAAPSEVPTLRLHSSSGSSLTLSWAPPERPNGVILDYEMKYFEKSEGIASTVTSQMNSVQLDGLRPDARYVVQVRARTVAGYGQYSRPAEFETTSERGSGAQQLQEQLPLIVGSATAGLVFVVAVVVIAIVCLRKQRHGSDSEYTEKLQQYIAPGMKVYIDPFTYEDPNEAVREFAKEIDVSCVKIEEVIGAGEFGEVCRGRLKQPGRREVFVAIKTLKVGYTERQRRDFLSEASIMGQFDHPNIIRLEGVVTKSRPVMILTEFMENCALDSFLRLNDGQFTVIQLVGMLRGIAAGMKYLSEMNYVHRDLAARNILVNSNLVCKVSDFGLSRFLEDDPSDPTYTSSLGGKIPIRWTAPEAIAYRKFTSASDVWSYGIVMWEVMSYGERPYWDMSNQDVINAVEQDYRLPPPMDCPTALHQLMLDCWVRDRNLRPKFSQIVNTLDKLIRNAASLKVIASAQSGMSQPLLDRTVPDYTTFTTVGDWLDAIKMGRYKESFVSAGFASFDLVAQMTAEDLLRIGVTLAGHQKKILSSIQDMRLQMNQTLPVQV
# [7] = target: T4, Ephrin type-B receptor 3 (Homo sapiens); conditions: at 10 µM
# [8] = target: T5, Ephrin type-B receptor 4 (Homo sapiens) (UniProt P54760); conditions: at 1 µM
# T5 sequence (whole entry): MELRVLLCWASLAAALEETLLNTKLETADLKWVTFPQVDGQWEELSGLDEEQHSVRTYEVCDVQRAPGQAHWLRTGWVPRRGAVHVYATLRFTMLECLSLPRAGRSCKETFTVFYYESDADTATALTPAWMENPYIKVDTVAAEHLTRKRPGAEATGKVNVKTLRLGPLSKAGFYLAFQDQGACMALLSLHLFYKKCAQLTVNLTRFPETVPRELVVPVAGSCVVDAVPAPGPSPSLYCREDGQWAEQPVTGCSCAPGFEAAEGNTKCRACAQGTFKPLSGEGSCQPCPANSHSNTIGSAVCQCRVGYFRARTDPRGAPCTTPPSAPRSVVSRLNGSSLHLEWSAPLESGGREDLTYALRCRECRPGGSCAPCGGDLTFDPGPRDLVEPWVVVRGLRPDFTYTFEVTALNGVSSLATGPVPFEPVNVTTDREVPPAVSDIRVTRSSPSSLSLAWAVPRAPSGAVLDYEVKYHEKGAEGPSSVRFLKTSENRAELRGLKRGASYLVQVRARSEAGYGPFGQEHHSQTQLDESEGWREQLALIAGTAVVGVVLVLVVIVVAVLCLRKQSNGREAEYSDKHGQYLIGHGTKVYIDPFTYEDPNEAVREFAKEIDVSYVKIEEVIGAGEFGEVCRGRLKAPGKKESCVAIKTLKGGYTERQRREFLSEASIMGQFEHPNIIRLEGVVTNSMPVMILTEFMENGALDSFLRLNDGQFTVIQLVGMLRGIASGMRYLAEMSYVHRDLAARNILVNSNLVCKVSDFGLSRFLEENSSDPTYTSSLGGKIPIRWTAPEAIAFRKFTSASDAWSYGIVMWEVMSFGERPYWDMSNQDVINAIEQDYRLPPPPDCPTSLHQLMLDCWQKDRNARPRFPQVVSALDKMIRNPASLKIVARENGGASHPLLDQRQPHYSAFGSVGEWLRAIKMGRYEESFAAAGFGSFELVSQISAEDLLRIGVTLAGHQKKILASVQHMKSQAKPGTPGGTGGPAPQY
# [9] = target: T5, Ephrin type-B receptor 4 (Homo sapiens); conditions: at 10 µM
# [10] = target: Receptor tyrosine-protein kinase erbB-4 (Homo sapiens) (UniProt Q15303); conditions: at 1 µM
# Chain of Receptor tyrosine-protein kinase erbB-4 (Homo sapiens) (Q15303 whole entry): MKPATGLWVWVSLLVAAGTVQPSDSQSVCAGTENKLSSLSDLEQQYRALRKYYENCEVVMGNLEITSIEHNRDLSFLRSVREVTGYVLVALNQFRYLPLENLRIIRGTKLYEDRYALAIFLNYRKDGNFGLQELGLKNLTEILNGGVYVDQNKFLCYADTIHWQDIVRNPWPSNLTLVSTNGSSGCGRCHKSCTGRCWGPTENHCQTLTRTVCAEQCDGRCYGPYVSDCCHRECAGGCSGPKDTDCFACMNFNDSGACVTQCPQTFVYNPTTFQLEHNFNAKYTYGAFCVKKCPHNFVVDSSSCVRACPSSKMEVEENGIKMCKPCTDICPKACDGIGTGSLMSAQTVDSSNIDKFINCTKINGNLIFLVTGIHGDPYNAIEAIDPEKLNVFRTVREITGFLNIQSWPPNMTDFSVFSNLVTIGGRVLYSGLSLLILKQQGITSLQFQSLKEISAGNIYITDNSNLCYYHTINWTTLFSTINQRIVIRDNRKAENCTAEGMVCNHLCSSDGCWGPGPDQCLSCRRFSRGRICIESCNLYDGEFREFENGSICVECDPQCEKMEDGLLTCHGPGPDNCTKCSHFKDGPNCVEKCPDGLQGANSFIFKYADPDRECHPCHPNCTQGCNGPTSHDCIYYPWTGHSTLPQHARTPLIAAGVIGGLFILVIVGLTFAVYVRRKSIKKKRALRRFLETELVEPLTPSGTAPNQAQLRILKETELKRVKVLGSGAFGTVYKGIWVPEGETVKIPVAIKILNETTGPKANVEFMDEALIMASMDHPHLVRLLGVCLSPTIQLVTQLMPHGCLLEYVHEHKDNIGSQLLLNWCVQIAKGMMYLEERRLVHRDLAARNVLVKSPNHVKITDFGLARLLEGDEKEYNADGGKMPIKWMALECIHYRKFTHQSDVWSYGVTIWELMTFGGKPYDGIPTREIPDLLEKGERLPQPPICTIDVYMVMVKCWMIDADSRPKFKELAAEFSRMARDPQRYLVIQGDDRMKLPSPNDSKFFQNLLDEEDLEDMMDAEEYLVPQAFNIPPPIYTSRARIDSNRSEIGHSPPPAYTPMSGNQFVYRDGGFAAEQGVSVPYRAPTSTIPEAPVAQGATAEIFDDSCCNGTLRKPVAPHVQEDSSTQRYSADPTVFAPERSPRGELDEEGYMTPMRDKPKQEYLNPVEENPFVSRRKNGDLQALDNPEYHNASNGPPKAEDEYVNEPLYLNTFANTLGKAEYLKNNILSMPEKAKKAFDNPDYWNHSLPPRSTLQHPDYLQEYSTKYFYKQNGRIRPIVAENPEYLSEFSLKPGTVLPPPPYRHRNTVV
# [11] = target: Receptor tyrosine-protein kinase erbB-4 (Homo sapiens) (UniProt Q15303); conditions: at 10 µM
# [12] = target: Focal adhesion kinase 1 (Homo sapiens) (UniProt Q05397); conditions: at 1 µM
# Chain of Focal adhesion kinase 1 (Homo sapiens) (Q05397 2-1052 limits assumed): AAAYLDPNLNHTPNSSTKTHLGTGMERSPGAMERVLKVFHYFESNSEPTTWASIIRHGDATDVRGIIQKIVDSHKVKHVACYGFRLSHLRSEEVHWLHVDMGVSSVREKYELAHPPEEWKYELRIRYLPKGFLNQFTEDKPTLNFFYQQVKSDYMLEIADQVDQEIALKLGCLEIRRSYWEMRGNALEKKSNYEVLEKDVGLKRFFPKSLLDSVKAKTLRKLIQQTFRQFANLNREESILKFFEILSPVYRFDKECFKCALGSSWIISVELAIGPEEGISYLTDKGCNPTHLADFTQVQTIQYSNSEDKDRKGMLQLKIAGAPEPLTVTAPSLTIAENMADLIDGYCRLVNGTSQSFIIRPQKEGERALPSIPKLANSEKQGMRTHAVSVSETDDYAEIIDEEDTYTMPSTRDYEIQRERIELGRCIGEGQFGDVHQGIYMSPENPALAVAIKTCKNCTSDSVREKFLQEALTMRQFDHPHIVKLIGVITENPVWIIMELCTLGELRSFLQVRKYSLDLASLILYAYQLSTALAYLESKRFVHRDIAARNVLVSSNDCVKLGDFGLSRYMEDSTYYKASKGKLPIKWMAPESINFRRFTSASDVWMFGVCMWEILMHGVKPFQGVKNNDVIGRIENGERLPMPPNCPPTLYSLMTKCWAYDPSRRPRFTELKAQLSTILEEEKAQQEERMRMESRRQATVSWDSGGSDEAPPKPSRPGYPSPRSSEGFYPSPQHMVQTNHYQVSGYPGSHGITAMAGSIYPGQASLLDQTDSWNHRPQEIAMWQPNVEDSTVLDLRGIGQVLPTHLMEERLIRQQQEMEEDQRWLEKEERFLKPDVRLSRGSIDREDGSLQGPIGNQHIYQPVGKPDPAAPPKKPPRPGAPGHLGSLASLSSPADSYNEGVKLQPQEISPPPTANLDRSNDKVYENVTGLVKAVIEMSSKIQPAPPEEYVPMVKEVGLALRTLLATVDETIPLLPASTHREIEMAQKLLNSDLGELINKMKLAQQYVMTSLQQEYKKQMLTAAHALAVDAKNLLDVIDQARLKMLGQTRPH
smiles,measurement,setting,value
COc1ccc(COc2ccc(Cc3cnc(N)nc3N)cc2OC)cc1,residual activity,[1],78%
same,residual activity,[2],111%
same,residual activity,[3],110%
same,residual activity,[4],108%
same,residual activity,[5],129%
same,residual activity,[6],114% (inactive)
same,residual activity,[7],110%
same,residual activity,[8],99%
same,residual activity,[9],113%
same,residual activity,[10],99%
same,residual activity,[11],70%
same,residual activity,[12],115%
